# Test results reported in PubChem BioAssay (NCI).
# Where “and” joins values, the source holds several entries; their conditions need not be identical. Equal values may be shown once. About 83,000 compounds went through this panel and 20% of them were active in at least one assay; those are over-represented in the sample as a whole.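 Single-dose data. Exposure time 48 hours. Values below 10 considered active.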 A number with no mark means an inactive call. Calls of active or inactive are those of the source.
# System: MDA-MB-468 breast
# Experiment: NCI-60 one-dose screen, 48 h (100 = growth as untreated, 0 = no growth, -100 = all killed)
# Conditions: 10 µM unless noted
row,SMILES,growth
1,Cc1sc(N=Nc2ccc(N(C)C)cc2)[n+]([O-])c1C,75.2%
2,COc1ccc(/C=N/NC(N)=S)cc1,82.6%
3,O=S(=O)(NC1c2ccccc2C[C@H]1O)c1ccc(Cl)cc1Cl (stereo not given in full),85.7%
4,C1=CC2=CC=C3C=CC=C4C(c5nc6c7ccccc7c7ccccc7c6[nH]5)=CC(=C1)C2C34 (stereo not given),21.9%
5,CC(C)(C)[Si](C)(C)OC1[C@@H](CNC(N)=O)O[C@@H](n2cnc3c(NC(=O)Nc4ccccc4)ncnc32)[C@H]1O[Si](C)(C)C(C)(C)C (stereo not given in full),85.2%
6,Clc1nc(Cl)c2ncn(CCOCCn3cnc4c(Cl)nc(Cl)nc43)c2n1,-72.3% (active)
7,COc1ccc(-n2nc(C(=O)Nc3ccc(F)cc3)nc2-c2cc(OC)c(OC)c(OC)c2)cc1,91.9%
8,C/C(=N/NC(N)=O)c1ccco1,110%
9,O=C1N=c2cc3c(cc2=C/C1=C/c1sc(=S)n(CCc2ccc(O)cc2)c1O)OCCO3,42.5%
10,COc1ccc(C2Nc3c(c(C(C)(C)C)nn3-c3ccccc3)C(=O)CS2)cc1 (stereo not given),112%
11,Cc1cc(N=Nc2ccc(C)c(N=Nc3cc(C)c(N)cc3N)c2)c(N)cc1N,96.7% and 60.3%
12,O=C(COc1ccc(/C=C2\C(=O)Nc3ccc(Cl)cc32)cc1)Nc1ccc(Cl)cc1,87.6%
13,CCCCN(CC)CC(CC)Nc1cc(OC)cc2cccnc12 (stereo not given),119%
14,Cc1csc(/N=C(N)/N=C(\N)c2cccnc2)n1,91.9%
15,CCCCCCCNc1nc(C=O)ncc1-c1ccc(C(F)(F)F)cc1,103%
16,COc1cc(OC)c(/C=C/S(=O)(=O)Cc2ccc(OC)c(NCC(=O)O)c2)c(OC)c1,-4.64% (active)
17,CC/C=C/C/C=C/C/C=C/C/C=C/C/C=C/C/C=C/CCC(=O)Nc1ccn([C@@H]2O[C@H](CO)[C@@H](O)C2(F)F)c(=O)n1,21.5%
18,COC(=O)CCCCCCN=Cc1c(O)c(O)c(C(C)C)c2cc(C)c(-c3c(C)cc4c(C(C)C)c(O)c(O)c(C=NCCCCCCC(=O)OC)c4c3O)c(O)c12,47.1%
19,COc1cc(Cc2cc(OC)c(O)c(OC)c2)cc(OC)c1O,65.2%
20,Cc1cc(CCNC=O)c(C)c2c1sc1ccccc12,71.4%

row,SMILES,growth
1,COC(=O)C1CCCN(S(=O)(=O)/N=C2\NC(=O)NC2=C(Cl)Cl)C1 (stereo not given),32.8%
2,COc1ccc(NC2=C(Br)C(=O)C(C)=C(C)C2=O)cc1,-59% (active)
3,COc1ccc(C(=O)c2c(N)c(C#N)cn2-c2ccccc2OC)cc1,31%
4,O=C1c2ccc3c4c5ccc(c24)C(=O)N1CCCOCCCCOCCCNCc1ccc(cc1)CNCCCOCCCCOCCCN(C3=O)C5=O,-81.4% (active)
5,CN=c1ccc2nc3ccc(N)cc3sc-2c1,-5.28% (active)
6,c1cncc(-c2csc(-c3c[nH]c4ccccc34)n2)c1,99.1%
7,Cc1cc2c(cc1C)N(C(=O)CCl)CCN2C(=O)CCl,-76% (active)
8,Cc1cn(-c2cc(NC(=O)c3ccc(C)c(Nc4nccc(-c5cnccn5)n4)c3)cc(C(F)(F)F)c2)cn1,103%
9,CC#Cc1nc2ccccc2c(=O)[nH]1,14.8%
10,CCOC(=O)c1nc2c3ccccc3ccn2c1C(=O)OCC,109%
11,CNCc1cccc2c1OCCOCCN(C)C(=O)CN(C)S(=O)(=O)c1ccc(cc1)-c1cnc(N)c(n1)C(=O)N2,-49.3% (active)
12,COc1ccc(C2=NN(C(N)=S)C(c3ccc4c(c3)OCO4)C2)cc1 (stereo not given),-0.33% (active)
13,CCCCCCCC12Cc3ccccc3C1=Nc1c(c3ccccc3n1C)C2=O (stereo not given),97.3%
14,N#Cc1nc(-c2ccccc2)oc1N1CCC(CO)C1 (stereo not given),92.5%
15,Clc1ccc(-c2nnc(Cn3ccnc3)o2)cc1,104%
16,COc1cc(-c2csc(NC(=O)c3cc(C(F)(F)F)cc(C(F)(F)F)c3)n2)cc(OC)c1OC,6.71% (active)
17,O=C(Nc1cccc2ccccc12)NC1CC1,96%
18,O=C1Nc2ccc(Cl)cc2/C1=C/c1ccc[nH]1,-19.6% (active)
19,Brc1ccc(-c2nc3ccccc3s2)cc1,93%
20,CCc1ccc(CNCC(O)c2ccccc2)cc1 (stereo not given),-1.1% (active)
